From PubChem BioAssay AID1159580 (chemical genetic matrix, 2015)
“And” between values parts separate entries of the source, which are not always exact repeats. Equal values may be shown once. In all, about 5,500 compounds went through this assay and about 2,000 (36%) were called active. Inconclusive results (about 18%) are left out. Cut-off read from the data, not from the text of the source: active = normalized growth mostly below about 0.91 (no sharp cut-off); inconclusive = no clear call, values can overlap the other calls; inactive = mostly above about 0.92. This is one part of the list.

Assay: chemical genetic growth profiling, strain panel (AID 1159580);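 note: tested at 20 µM; growth read once vehicle control cultures reached saturation at 30 °C; 1 = growth at the plate median or of vehicle wells; lower values mean less growth of the strain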
Conditions: S. cerevisiae deletion strains, growth OD

Measured: normalized growth

CC(=O)[C@@]1(O)CCC2C3C[C@H](C)C4=CC(=O)C=CC4(C)[C@@]3(F)[C@@H](O)C[C@@]21C (stereo partly drawn)
inactive: locus YAL013W, strain DEP1, stronger effect = lower value 0.995 | locus YAL021C, strain ccr4, stronger effect = lower value 0.965 | locus YAL026C, strain drs2, stronger effect = lower value 0.966 | locus YAL030W, strain snc1, stronger effect = lower value 0.961 | locus YBL061C, strain skt5, stronger effect = lower value 0.976 | locus YBR009C, strain hhf1, stronger effect = lower value 0.931 | locus YBR021W, strain FUR4, stronger effect = lower value 0.99 | locus YBR023C, strain chs3, stronger effect = lower value 0.969 | locus YBR171W, strain sec66, stronger effect = lower value 0.973 | locus YBR229C, strain ROT2, stronger effect = lower value 1.01 | locus YBR231C, strain swc5, stronger effect = lower value 0.975 | locus YBR279W, strain paf1, stronger effect = lower value 0.98 | locus YCL011C, strain gbp2, stronger effect = lower value 0.964 | locus YCL016C, strain dcc1, stronger effect = lower value 0.963 | locus YCL029C, strain bik1, stronger effect = lower value 0.997 | locus YCL069W, strain vba3, stronger effect = lower value 0.979 | locus YCR088W, strain abp1, stronger effect = lower value 0.973 | locus YDL005C, strain med2, stronger effect = lower value 0.962 | locus YDL035C, strain GPR1, stronger effect = lower value 0.986 | locus YDL040C, strain nat1, stronger effect = lower value 0.983 | locus YDL074C, strain BRE1, stronger effect = lower value 0.981 | locus YDL101C, strain DUN1, stronger effect = lower value 1.02 | locus YDL134C, strain PPH21, stronger effect = lower value 0.99 | locus YDL185W, strain tfp1, stronger effect = lower value 1.03 | locus YDL192W, strain arf1, stronger effect = lower value 1.01 | locus YDR001C, strain nth1, stronger effect = lower value 0.977 | locus YDR069C, strain doa4, stronger effect = lower value 0.969 | locus YDR101C, strain arx1, stronger effect = lower value 0.971 | locus YDR137W, strain rgp1, stronger effect = lower value 0.975 | locus YDR150W, strain NUM1, stronger effect = lower value 0.991 | locus YDR159W, strain sac3, stronger effect = lower value 0.929 | locus YDR162C, strain NBP2, stronger effect = lower value 0.984 | locus YDR195W, strain ref2 0.98 | locus YDR297W, strain sur2, stronger effect = lower value 0.975 | locus YDR318W, strain mcm21, stronger effect = lower value 1.01 | locus YDR334W, strain swr1, stronger effect = lower value 0.976 | locus YDR335W, strain msn5, stronger effect = lower value 0.965 | locus YDR388W, stronger effect = lower value 1.01 | locus YDR392W, strain spt3, stronger effect = lower value 0.936 | locus YDR502C, strain sam2, stronger effect = lower value 1.01 | locus YEL003W, strain gim4, stronger effect = lower value 0.971 | locus YEL037C, strain rad23, stronger effect = lower value 0.975 | locus YEL061C, strain CIN8 (second series), stronger effect = lower value 0.962 | locus YEL061C, strain CIN8, stronger effect = lower value 0.989 | locus YER015W, strain faa2, stronger effect = lower value 0.977 | locus YER016W, strain bim1, stronger effect = lower value 0.933 | locus YER110C, stronger effect = lower value 1.02 | locus YER111C, strain swi4, stronger effect = lower value 0.969 | locus YER155C, strain BEM2 (second series), stronger effect = lower value 1.03 | locus YER155C, strain BEM2, stronger effect = lower value 1.01 | locus YER167W, strain BCK2, stronger effect = lower value 0.988 | locus YFR010W, strain ubp6, stronger effect = lower value 0.953 | locus YGL078C, strain dbp3, stronger effect = lower value 1 | locus YGL086W, strain mad1, stronger effect = lower value 0.985 | locus YGL167C, strain pmr1, stronger effect = lower value 0.977 | locus YGL173C, strain kem1, stronger effect = lower value 0.976 | locus YGL227W, strain vid30, stronger effect = lower value 0.988 | locus YGL240W, strain doc1, stronger effect = lower value 0.955 | locus YGL248W, strain PDE1, stronger effect = lower value 1.01 | locus YGL253W, strain hxk2, stronger effect = lower value 0.961 | locus YGR078C, strain PAC10, stronger effect = lower value 1 | locus YGR135W, strain pre9, stronger effect = lower value 1.05 | locus YGR252W, strain gcn5, stronger effect = lower value 1.08 | locus YHR013C, strain ard1, stronger effect = lower value 0.905 | locus YHR027C, strain rpn1, stronger effect = lower value 0.971 | locus YHR030C, strain SLT2, stronger effect = lower value 0.979 and 0.988 | locus YHR079C, strain IRE1 (second series), stronger effect = lower value 1.01 | locus YHR079C, strain IRE1, stronger effect = lower value 0.971 | locus YHR094C, strain hxt1, stronger effect = lower value 1.01 | locus YHR129C, strain ARP1, stronger effect = lower value 1.01 | locus YHR142W, strain chs7, stronger effect = lower value 0.96 | locus YHR200W, strain rpn10, stronger effect = lower value 1.01 | locus YIL066C, strain RNR3, stronger effect = lower value 0.996 | locus YIL073C, strain SPO22, stronger effect = lower value 1.02 | locus YIL125W, strain kgd1, stronger effect = lower value 1 | locus YIR030C, strain dcg1, stronger effect = lower value 1 | locus YJL092W, strain hpr5, stronger effect = lower value 0.983 | locus YJL095W, strain BCK1 (second series), stronger effect = lower value 0.985 | locus YJL095W, strain BCK1, stronger effect = lower value 1.02 and 0.999 | locus YJL115W, strain asf1, stronger effect = lower value 0.954 | locus YJL129C, strain trk1, stronger effect = lower value 0.968 | locus YJL134W, strain LCB3, stronger effect = lower value 1.01 | locus YJL154C, strain vps35, stronger effect = lower value 0.984 | locus YJL164C, strain tpk1, stronger effect = lower value 0.937 | locus YJL166W, strain qcr8, stronger effect = lower value 0.979 | locus YJL168C, strain set2, stronger effect = lower value 1 | locus YJL187C, strain SWE1 (second series), stronger effect = lower value 1.02 | locus YJR043C, strain POL32, stronger effect = lower value 0.99
